Screening results deposited in PubChem by National Center for Advancing Translational Sciences (NCATS).
Shiga toxin inh: inhibitors of Shiga toxin in Vero cells; Vero cells, Shiga toxin protein synthesis inhibition reporter; inhibition, % at 38.7 µM; actives 9.2% (n = 290,000); in the data active means inhibition mostly above about 28%, no sharp cut-off; inactive means mostly below about 43%; further: 0% is about no effect
CHX counter: affects cycloheximide protein synthesis inhibition readout, counter-screen; cell reporter, cycloheximide protein synthesis inhibition counterscreen; max response, %; actives 12% (n = 300,000); in the data active means max response mostly above about 13%, no sharp cut-off; inactive means mostly below about 14%; further: read at 38.3 µM for the half of the compounds with a filed dose; 0% is about no effect
Pf growth 48h: inhibits P. falciparum growth in the first generation, 48 h. P. falciparum luciferase growth in erythrocytes, 48 h. Potency, µM (top dose mostly 28.7 µM), inactives show top-dose activity change, negative = inhibition, actives largely listed as inhibitors. actives 5.9% (n = 310,000); further: potency means the concentration at half of the fitted maximal effect; on the % scale 0 is the no-effect control and ±100 the full control effect
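Read-out is firefly luciferase luminescence from an integrated reporter in P. falciparum, so falling signal marks reduced parasite growth. Infected erythrocytes were at 2% hematocrit and 0.1% parasitemia (final) in Albumax-supplemented RPMI 1640.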
HCV inhibitor: inhibitors of hepatitis C virus infection; Huh7.5.1 HCVcc-Cre infection, luciferase reporter, 44 h; AID 651820; Potency, µM (titrated, usually from 41.8 µM), for inactives: top-dose activity change, negative = inhibition, hits mostly inhibitors; actives 3.4% (n = 340,000); further: potency means the concentration at half of the fitted maximal effect; on the % scale 0 is the no-effect control and ±100 the full control effect
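After 44 h co-culture of compound, cells and HCVcc-Cre (~0.5 moi), substrate is added for 15 min at room temperature and luciferase measured over 15 sec. Cells were seeded at 1,000/well and pre-cultured 4 h.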
HCMV inh: blocks human cytomegalovirus replication. AID 1259415. actives 4.5% (n = 410,000). HFF cells, HCMV-luciferase reporter, 72 h; hits give low values. activity change, negative = inhibition, % at 57.5 µM; in the data active means activity change below about -60%; inconclusive means no clear call, values can overlap the other calls; inactive means above about -39%; further: on the % scale 0 is the no-effect control and ±100 the full control effect
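After 16 h attachment at 37C, HFF cells received test compound and HCMV-luciferase (1 PFU/cell); reporter luminescence read 72 h later, data normalized against buffer-only and known inhibitor Salinomycin.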
Pf growth 96h: P. falciparum growth inhibition at 96 hour, primary screen for plastid delayed-death inhibitors | Potency, µM (highest dose often 28.7 µM), inactives show at the highest dose activity change, negative = inhibition, most hits filed as inhibitors | P. falciparum luciferase reporter growth, 96 h | actives 6.9% (n = 320,000) | AID 504834; further: potency means the concentration at half of the fitted maximal effect; on the % scale 0 is the no-effect control and ±100 the full control effect
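Infected RBCs, 2% Hct / 0.05% parasitemia final; luciferase-reporter P. falciparum; cpd 96 h, 37 C, 5% CO2; luciferase detection reagent; luminescence.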
Numbers without * were called inactive; ? = inconclusive; nt = no result shown; [ ] = remark or other dose. A selection: hits, their analogues and other compounds. The true share with any hit is near 21%. Unless noted, the call rests on the fitted dose curve; in most records, active means well fitted inhibition curve with a large enough effect; inconclusive means small, poorly fitted or top-dose-only effect, or another doubt; inactive means no such curve, though single readings can be large or run the other way.

SMILES | Shiga toxin inh | CHX counter | Pf growth 48h | HCV inhibitor | HCMV inh | Pf growth 96h
CC(C)(C)c1cc(CCC(=O)N2CCCC2)cc(C(C)(C)C)c1O | -18.3 | -2.8 | 1.3% | 3.6% | -3.4 | -31.3%
Cc1cc(C)nc(/N=C(\N)Nc2ccc(S(=O)(=O)Nc3nc(C)cc(C)n3)cc2)n1 | -6.8 | -1.7 | 23.4% | nt | nt | 2.1%
COc1ccc(/C=N/Nc2ncc(-c3ccccc3)cn2)c(OC)c1 | 18.4 | -2.3 | 0.0% | 3.0% | ? | ?
O=C1CN(C(=O)COc2ccc(Br)cc2Br)c2ccccc2N1 | 28.0 | 11.3 | -28.0% | -12.2% | -15.9 | ?
CC(C)C(NC(=O)C(CC(=O)O)NC(=O)C(CCCCN)NC(=O)C(N)CCCN=C(N)N)C(=O)NC(Cc1ccc(O)cc1)C(=O)O (stereo unspecified) | nt | nt | -1.1% | nt | nt | 1.51µM*
COc1ccc(C(CCN2CCCCC2)c2c(O)cc(OC)cc2OC)cc1 (stereo unspecified) | -5.8 | -1.3 | 0.657µM* | -9.9% | 22.2 | 0.465µM*
Cc1ccc(-c2nnc(N3CCOCC3)c3ccccc23)cc1S(=O)(=O)NCc1cccnc1 | -9.0 | -2.7 | ? | -5.5% | -32.6 | 37.6%[5.75 µM]
Cc1cccc(NC(=O)c2ccoc2C)n1 | 83.7* | 29.0* | 98.5% | 13.9% | 11.2 | nt
CN(C)c1ccc(/C=N/NC(=O)CCCCCNC(=O)c2ccccc2)cc1 | 59.9* | 55.5* | 15.1% | 21.8% | 0.0 | ?
C=CC(=O)N1c2ccccc2Sc2ccc(NC(=O)OCC)cc21 | nt | nt | nt | ? | -4.3 | nt
CC(C)C(NC(=O)C1CCCCC1)C(=O)NCCc1ccccc1 (stereo unspecified) | 1.3 | -1.4 | 9.5% | 27.0% | ? | ?
CC(OC(=O)c1cccc(NS(C)(=O)=O)c1)C(=O)Nc1ccc2c(c1)OCO2 (stereo unspecified) | nt | nt | 59.4% | 7.08µM* | 2.6 | 33.8%
C[C@]12CC[C@H]3c4ccc(O)cc4CC[C@@H]3[C@H]1CC[C@@H]2OC(=O)CCC1CCCC1 | nt | nt | 16.9µM* | nt | nt | 13.5µM*
COc1cc(C)ccc1OCc1cc(C(=O)N2CCN(C3CCCCC3)CC2)no1 | 58.4* | 47.6* | 11.7% | -17.3% | 50.5 | -45.1%
O=C(O)c1ccc(-n2nnnc2SCc2ccccc2Br)cc1 | 17.6 | -1.6 | 32.9% | 20.1% | 19.5 | 21.3%
O=C(N/N=C/c1cccnc1)c1sc2ccccc2c1Cl | 17.4 | 21.0* | ? | -4.2% | -13.4 | -13.4%
CCn1nc(NC(=O)Cc2ccc(OC)cc2)c2cc3cc(C)ccc3nc21 | 14.0 | 9.4 | 61.0% | ? | 81.3 | 38.4%
CCN(CC)S(=O)(=O)c1ccc(C(=O)Nc2ccc3c(c2)OCCO3)cc1 | 38.3 | 20.2* | 6.57µM* | -27.2% | -4.7 | ?
Cc1c(NC(=S)NC(=O)c2cc3ccccc3o2)cccc1C(=O)O | 75.6* | 53.7* | 20.6% | 9.5% | 48.0 | -11.0%
Cc1ccc(-c2nnc(-c3cccnc3)o2)cc1 | 81.2* | 36.2* | 128.2% | -6.9% | 101.9 | 108.3%
COc1ccc(NC(=O)CN(C)CC(=O)Nc2cccc(F)c2)cc1S(=O)(=O)N1CCCCC1 | nt | nt | nt | -7.6% | -24.0 | nt
COc1ccc(Br)cc1CNC(=O)c1cc(=O)[nH]c2ccc(S(=O)(=O)N3CCCCC3)cc12 | nt | nt | nt | nt | 1.1 | nt
O=C(C1=C(O)C(=O)N(CCc2ccccc2)C1c1cccnc1)c1ccco1 (stereo unspecified) | 3.1 | -2.0 | 6.57µM* | -5.2% | 74.8 | -4.6%
CCN(CC)CCNC(=O)c1ccc(NC(C)=O)cc1 | 8.0 | -0.1 | 10.5% | 2.6%[8.37 µM] | 45.9 | 3.2%
CC(C)(C)C(=O)N1CCC(O)(CS(=O)(=O)c2ccc(Cl)c(Cl)c2)CC1 | -6.9 | -1.9 | 169.5% | 7.6% | -22.4 | 22.2%
SMILES | Shiga toxin inh | CHX counter | Pf growth 48h | HCV inhibitor | HCMV inh | Pf growth 96h
CC(C)N(Cc1nnc(-c2ccccc2Cl)o1)C(=O)COc1cccc(Cl)c1 | nt | nt | nt | nt | -28.8 | nt
O=C(NCc1ccccn1)C12CC3CC(CC(C3)C1)C2 | -13.0 | -0.9 | -16.4% | 19.4% | 1.6 | 44.9%
CC(C)CCC(CCN1CCCC1)c1ccc2c(c1)OCO2 (stereo unspecified) | -8.4 | -1.0 | ? | ? | 9.2 | ?
O=C(NC(=S)Nc1ccccn1)c1ccc([N+](=O)[O-])cc1 | 198.8* | 51.1* | 74.3% | -27.1% | -31.7 | ?
N#CCCn1cc(C(=O)O)c(-c2ccc3ccccc3c2)n1 | 41.0 | 4.7 | -8.3% | 11.6% | -23.2 | -5.0%
COc1ccc(C(=O)c2sc(Nc3cccc(OC)c3)c(C(=O)Nc3cccc(C)c3C)c2N)cc1 | -13.6 | 1.4 | nt | -24.1% | -70.1* | 11.7µM*
CC1(C(=O)NC(=S)N(Cc2ccccc2)c2ccccn2)CC1(Cl)Cl (stereo unspecified) | 30.5 | 21.7* | 22.9% | 34.7% | -30.1 | ?
CCCCCCCCCCCCN1CCSCCS1(=O)=O | nt | nt | nt | nt | -14.4 | nt
